Screening results: PubChem BioAssay, National Center for Advancing Translational Sciences (NCATS)
TDP-43 yeast inh = TDP-43 toxicity inhibition in yeast | TDP-43 expressing yeast growth rescue, BacTiter-Glo, 24 h | Potency, µM (top dose mostly 46.1 µM), for inactives: at the highest dose growth rescue (activation), most hits filed as activators | 410,000 compounds, 1.8% hits | AID 652104; also: % of control where 0% means no effect; nearly all actives have a fitted effect of over 50% in size
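Luminescence from BacTiter-Glo reports growth of TDP-43-expressing yeast after 24 hr at 30 deg C with compound. Cells were raffinose-pregrown to mid-log, then seeded in galactose medium at OD600=0.02.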
Abeta rescue = A-beta toxicity reversal in yeast; yeast expressing A-beta42, growth rescue, OD600, 48 h; response scale: 0% DMSO, 100% iron-clioquinol control; Potency, µM (series often up to 46.1 µM), most hits filed as activators; 410,000 compounds, 0.063% hits; AID 1347071; also: nearly all actives have a fitted effect of over 55% in size
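Growth rescue measured by 600 nm absorbance after 48 h yeast culture at 30 C with compound. Values normalized between DMSO and an equimolar ferric chloride plus clioquinol control.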
aSyn rescue = inhibitors of alpha-synuclein toxicity in yeast; Potency, µM (series often up to 46.1 µM), inactives show at the top dose growth rescue (activation), actives largely listed as activators; AID 652106; Yeast expressing alpha-synuclein, growth rescue, BacTiter-Glo, 24 h; 370,000 compounds, 0.14% hits; also: % of control where 0% means no effect; nearly all actives have a fitted effect of over 65% in size
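Screening used galactose-induced yeast with toxic alpha-synuclein levels, exposed to compound for 24 hr at 30 deg C. Cell growth, read with BacTiter-Glo luminescence, gave the measured signal.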
FUS yeast rescue = suppressors of FUS proteinopathy in yeast; Potency, µM (doses to about 76.6 µM), most hits filed as activators; S. cerevisiae FUS-expressing, growth rescue, OD600, 24 h; 390,000 compounds, 0.24% hits;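 also: plate controls were DMSO vehicle for no effect and reference control for full effect; nearly all actives have a fitted effect of over 55% in size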
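FUS-expressing yeast, raffinose-pregrown, induced in 2% galactose minimal medium at OD 0.005; compounds in a dilution series, 24hr at 30C. Growth restoration read as absorbance at 600 nm. CP55940 positive control, DMSO negative.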
PTAP TSG101 blk = blocks PTAP/TSG101 interaction to inhibit HIV-1 budding. Fluorescence polarization, FITC-PTAP peptide / Tsg101 binding. Potency, µM (doses to about 115 µM), without a hit: at the highest dose activity change, negative = inhibition, hits mostly inhibitors. 340,000 tested, under 10 active. AID 493005; active = well fitted inhibition curve with a large enough effect in the main read-out, with a control signal flat, not every such curve was filed as active; inconclusive = small, poorly fitted or top-dose-only effect, or effect the other way, or a change in a side signal; inactive = no such curve, though single readings can be large or run the other way; also: % of control where 0% means no effect
Target sequence (Q99816 whole entry, looked up): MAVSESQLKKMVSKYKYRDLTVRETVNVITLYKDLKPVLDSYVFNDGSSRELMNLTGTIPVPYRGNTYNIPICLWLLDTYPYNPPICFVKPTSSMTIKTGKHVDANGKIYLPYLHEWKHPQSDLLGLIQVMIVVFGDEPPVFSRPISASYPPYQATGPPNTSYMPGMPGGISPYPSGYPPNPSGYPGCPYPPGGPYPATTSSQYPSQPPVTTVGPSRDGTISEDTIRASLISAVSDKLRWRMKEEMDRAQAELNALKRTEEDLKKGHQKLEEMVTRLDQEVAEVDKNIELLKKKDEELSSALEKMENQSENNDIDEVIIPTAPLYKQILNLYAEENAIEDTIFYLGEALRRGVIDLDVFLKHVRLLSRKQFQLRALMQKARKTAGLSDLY
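Compounds were pin-transferred onto Tsg101 binding domain (10 uM final) in HEPES pH 7.5 buffer, then FITC-PTAP peptide was added at 50 nM final. After 20 min at RT, polarization reported peptide displacement across a qHTS concentration series.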
The depositor's hits bear a star; i = inactive; ? = inconclusive; / = no result shown; [ ] = remark or other dose. A selection: hits, their analogues and other compounds. The true share with any hit is near 2.1%. Unless noted, calls follow the shape of the dose curve; as a rule, active = well fitted curve in the direction sought with a large enough effect; inconclusive = small, poorly fitted or top-dose-only effect, or another doubt; inactive = no such curve, though single readings can be large; an effect the other way counts as inactive or inconclusive. Potency is read from the fitted curve at half-maximal effect.

SMILES | TDP-43 yeast inh | Abeta rescue | aSyn rescue | FUS yeast rescue | PTAP TSG101 blk
O=C(NCc1cccc(Br)c1)c1cc(-c2ccccc2)nn1CC1CC(c2cccc([N+](=O)[O-])c2)=NO1 (centres undefined) | 3% | i | -3% | 32µM* | 17%
N=c1c2c(ccn1Cc1ccccc1)Oc1ccc3ccccc3c1C2c1ccccc1 (centres undefined) | / | / | / | 14µM* | /
O=C(CCl)NCc1cc(-c2ccc(Cl)cc2)no1 | 10µM* | i | -8% | i | -1%
Cc1sc2ncn(CC(=O)N3CCN(c4cccc(Cl)c4)CC3)c(=O)c2c1S(=O)(=O)N1CCC(C)CC1 | 2% | i | / | 25µM* | /
O=S1(=O)CC2c3ccccc3CN2CN1Cc1ccc(F)cc1 (centres undefined) | / | / | / | i | /
COc1cccc(-c2nc(CCl)cs2)c1OC | 14µM* | i | 1% | i | -2%
Cc1ccc(S(=O)(=O)c2nnn3c2nc(NC(C)c2ccccc2)c2sccc23)cc1 (centres undefined) | -22% | i | / | i | /
C=CCCC(=O)N1C[C@H]2CON(C)[C@H]2C[C@H]1c1ccc(Br)cc1 | 0% | i | 2% | i | /
Cc1ccn2c(Nc3ccc4c(c3)OCCO4)c(-c3ccc(C)o3)nc2c1 | 19% | i | / | i | /
Cc1cc(=O)n(CC(=O)N2CCN(c3ccc(F)cc3)CC2)c2c1c(C)nn2C | 11µM* | i | / | i | /
O=C(c1ccc(F)cc1)C1CCN(C(=S)Nc2ccc(F)cc2)CC1 | 22µM* | ? | 12% | i | -3%
COc1ccc(/C=C(/C(=O)c2cccs2)N2C=CC=CC2=C(C#N)C#N)cc1 | ? | i | 18µM* | i | -8%
Cc1cccc(CSc2nnc(-c3ccco3)o2)c1 | 18µM* | i | -12% | i | -4%
C=Cc1ccc(CSc2nc(-c3ccc(Cl)cc3)nc3c2Cc2c(CO)cnc(C)c2O3)cc1 | 16% | i | / | i | /
COc1cc(N2C(=O)c3ccccc3C2=O)c(Cl)cc1C(=O)OCC(=O)NCc1ccco1 | 13% | i | -7% | 16µM* | -2%
O=C(CN1CCN(CC(=O)Nc2ccccc2C(F)(F)F)CC1)Nc1ccccc1F | 10% | i | -1% | i | -3%
CCOc1cc(/C=N/NC(=O)CN2CCCCC2)ccc1OCc1cccc(Cl)c1 | 13µM* | i | 0% | / | -1%
CN(C)c1ccc(C=NC2CCc3ccccc32)cc1 (centres undefined) | / | / | -6% | / | /
COC(=O)[C@]12C[C@H](CC(=O)N3CCOCC3)C(=O)N(Cc3ccc(Cl)cc3Cl)C1=C[C@H](C(C)(C)C)O[C@@H]2C | / | / | / | 16µM* | /
CCOCCCn1c(SCC(=O)Nc2ccccc2Cl)nc2c(oc3ccccc32)c1=O | 8% | i | / | i | /
CC(C)(C)c1nnc(N/N=C/c2ccccc2O)n(N)c1=O | 13% | 11µM* | 18µM* | i | -2%
Cc1cc(C)c2c(-n3cccc3)n[nH]c2n1 | -10% | i | 1% | i | -9%
O=C(Oc1cc2oc(=O)cc(-c3ccccc3)c2cc1Cl)C1CCCCC1 | 3.5µM* | i[9.22 µM] | 4% | i | 2%
CN(C(=O)Cn1ncc2c1-c1ccccc1OC2)c1ccc(Br)cc1 | 18µM* | i | / | i | /
O=C(CSc1nc(=O)n2ccccc2n1)N1CCN(c2ccccc2)CC1 | -7% | i | -2% | i | -2%
SMILES | TDP-43 yeast inh | Abeta rescue | aSyn rescue | FUS yeast rescue | PTAP TSG101 blk
CCOc1ccc(C2=C(C(=O)CC)Sc3nncn3N2C(=O)CC)cc1 | 20µM* | i | / | i | /
c1ccc(Nc2nc(-c3cccnc3)cs2)nc1 | 15% | i | -2% | i | -3%
CCOC(=O)c1sc2ccccc2c1S(=O)(=O)N1CCN(c2cc(C)ccc2C)CC1 | 13% | i | / | i | /
Nc1ncnc2c(C3OC(CO)C(O)C3O)c[nH]c12 (centres undefined) | 3.2µM* | i | 11µM* | / | 3%
CCCC[C@@H]1Cc2[nH][nH]c(=O)c2[C@@H](c2ccc(Cl)cc2)O1 | 0% | i | 5% | i | /
Nc1nn(-c2ccccc2)c(N)c1N=Nc1ccc2c(c1)OCO2 | 18µM* | i | -15% | i | -2%
CC(=O)c1ccc(NC(=O)c2ccc(CSc3ccccc3)o2)cc1 | 16µM* | i | -6% | i | 1%
COC(=O)c1ccc(OCC2c3cc(OC)c(OC)cc3CCN2C(=O)c2ccc(OC)cc2)cc1 (centres undefined) | 35µM* | i | 12% | ? | /
CCN(CC(=O)NC(C)(C)C)C(=O)COc1c(Cl)cc(Cl)c2ccc(C)nc12 | 28µM* | ? | 10% | i | -3%
COc1ccc(NC(=O)CN(c2ccccc2OC)S(C)(=O)=O)c(OC)c1 | 7% | i | / | i | /
O=S(=O)(c1ccc(Cl)c(Cl)c1)c1snnc1-c1ccccc1 | 13µM* | i | -19% | i | 0%
CCOc1cc(CNC(=O)NC2COc3ccccc3C2)cc(OCC)c1OCC (centres undefined) | -8% | i | / | i | /
Oc1ccc(Cc2ccccc2Cl)c(O)c1 | 13µM* | i | 4% | i | -1%
CCNc1nc2c(c(=O)n(C)c(=O)n2C)n1Cc1ccc(F)cc1 | -12% | i | / | i | /
Cc1cccc(CS(=O)(=O)c2ncc(Cl)c(C(=O)NCc3ccccc3)n2)c1 | 7.9µM* | i | 19% | i | -1%
Cc1cccc(-c2nnc(-c3ccc(N)cc3)o2)c1 | 8.9µM* | i | 8% | i | -4%
